# In all, about 52,000 compounds went through this assay and about 4,300 (8.3%) were called active. Rule as the data show it: active = survival mostly below about 52% (no sharp cut-off); inactive = mostly above about 56%. This excerpt belongs to a sample that is enriched for actives.
# System: DeltatarO mutant
# Experiment: S. aureus survival, RN4220 and DeltatarO strains – OD600, teichoic acid synthesis inhibitors, primary screen (AID 463173)
# Conditions: S. aureus RN4220 wild type/DeltatarO growth, OD600, 18 h, hits give low values, screened at 18.75 µg/mL (by protocol)
row,SMILES,survival
1,Cc1ccc(S(=O)(=O)NCCc2nnc3ccc(SCc4ccc(F)cc4)nn23)cc1,112% (inactive)
2,CCC(C)NC(=O)CSc1c2c(nc3cc(Cl)ccc13)CCCC2 (configuration not stated),82% (inactive)
3,CCCN(CCC)C(=O)CSc1nc2ccccc2c(=O)n1Cc1ccco1,83% (inactive)
4,CCc1nnc(SCc2c(F)cccc2Cl)c2cc3sccc3n12,94% (inactive)
5,Cc1cccc(N2CCN(C(=O)Cn3cnc4sc(C)c(S(=O)(=O)N5CCN(c6ncccn6)CC5)c4c3=O)CC2C)c1 (configuration not stated),67% (active)
6,Cc1ccc(-c2cc(NC(=O)COc3c(C)cc(C)cc3C)on2)cc1,67% (inactive)
7,O=C(c1ccccc1)N(Cc1ccco1)Cc1cccs1,41% (active)
8,CCN(c1ccc(C)cc1C)S(=O)(=O)c1nnc(NC(=O)c2ccccc2OC)s1,55% (inactive)
9,COc1ccc(OC)c(CCNC(=O)C2CCN(c3ncnc4c3nc3n4CCCCC3)CC2)c1,80% (inactive)
10,CCc1ccccc1NC(=O)Cn1c(=O)n(C(C)C)c(=O)c2oc3ccccc3c21,66% (inactive)
11,COc1ccccc1NC(=O)C(C#N)Cc1cc2cc(C)cc(C)c2[nH]c1=O (configuration not stated),98% (inactive)
12,O=C(NCc1ccccc1)c1ccc2oc(=O)n(Cc3ccccc3)c2c1,72% (inactive)
13,Fc1ccccc1Cc1cn2cc(-c3ccc(Cl)cc3)nc2s1,66% (inactive)
14,CC(=O)N1CCN(C2=NC(=O)C(=C3CCCCC3)S2)CC1,75% (inactive)
15,Cc1ccccc1Nc1c(-c2ccc(Br)o2)nc2ccc(Cl)cn12,37% (active)
16,COc1ccc2c(Sc3ccccc3)c(C(=O)NCCc3ccc(Cl)cc3)[nH]c2c1,98% (inactive)
17,Cc1c(C(=O)N2CCCC2)oc2c1-c1nn(CC(=O)NC(C)c3ccccc3)cc1CC2 (configuration not stated),72% (inactive)
18,CCOc1ccc(C(CC(=O)Nc2ccc(C(=O)OC)cc2)N2Cc3ccccc3C2=O)cc1OC (configuration not stated),73% (inactive)
19,Cc1ccc(CNC(=O)CSc2c3c(nc4ccc(Cl)cc24)CCCC3)cc1,76% (inactive)
20,COc1cccc(CNC(=O)CN2C(=O)CCn3nc(-c4cn(C)c5ccccc45)cc32)c1OC,76% (inactive)
21,Cc1cn2c(=O)cc(COC(=O)c3ccc(NC(=O)c4ccc(C(C)(C)C)cc4)cc3)nc2s1,20% (active)
22,CC1CCN(S(=O)(=O)c2nnc(NC(=O)c3ccc(C(C)C)cc3)s2)CC1,62% (inactive)
23,CCC(CC)C(=O)Nc1nnc(S(=O)(=O)N2c3ccccc3CC2C)s1 (configuration not stated),61% (inactive)

row,SMILES,survival
1,Cc1ccc(Cn2c(=O)n(CCc3ccc(Cl)cc3)c(=O)c3ccccc32)cc1,42% (active)
2,CCc1cccc(CC)c1N(COC)C(=O)Cn1c(C)nc2ccccc21,59% (inactive)
3,O=C(NCc1ccccc1)C1CCCN(c2ncccn2)C1 (configuration not stated),88% (inactive)
4,Cc1cc(S(=O)(=O)NCC(c2ccco2)S(=O)(=O)c2cccs2)ccc1F (configuration not stated),101% (inactive)
5,CC(NC(=O)c1ccc2c(c1)CCN2S(=O)(=O)c1ccc(Cl)cc1)c1ccccc1 (configuration not stated),67% (inactive)
6,CCc1ccccc1NC(=O)Cn1c(=O)ccc2cc(S(=O)(=O)N3CCC(C)CC3)ccc21,92% (inactive)
7,COc1cc(C(=O)Nc2ccccc2-c2nc(-c3ccc(C)cc3)no2)cc(OC)c1OC,53% (inactive)
8,Cc1ccc(Cl)c2c1N[C@@H](c1ccc(C(=O)O)cc1)[C@H]1CC=C[C@@H]21,-10% (active)
9,CC1=C(C(=O)OCC2CCCCC2)C(c2ccc(Cl)cc2Cl)CC(=O)N1 (configuration not stated),82% (inactive)
10,COc1ccc(/C=C/c2nc(C#N)c(NCCc3ccc(OC)c(OC)c3)o2)cc1OC,95% (inactive)
11,COc1ccc(C(=O)Nc2nnc(S(=O)(=O)N(C)c3ccc(C)cc3)s2)cc1,79% (inactive)
12,Cc1ccc(-c2nnn3c2nc(NC2CCC(C)CC2)c2ccccc23)cc1 (configuration not stated),-4% (active)
13,CCc1cccc(NC(=O)C2CCCN2S(=O)(=O)c2ccc3nc(-c4ccccc4)[nH]c3c2)c1 (configuration not stated),35% (active)
14,CCOC(=O)c1ccc(NC(=O)CSc2c(C(C)C)cnc3c2c(=O)n(C)c(=O)n3C)cc1,107% (inactive)
15,CCOc1ccc(C(=O)N2CCN(c3ccccc3)CC2)cc1,78% (inactive)
16,COc1ccc(-c2csc(-c3c(N)c(C(=O)c4ccc(OC)c(OC)c4)n4ccccc34)n2)cc1,75% (inactive)
17,COc1ccccc1N1CCN(C(=O)c2cc(S(=O)(=O)N3CCC(C)CC3)cn2C)CC1,32% (active)
18,CC1=C(C(=O)Nc2ccc(C)cc2Cl)C2(CCCCCC2)OC1=O,89% (inactive)
19,O=C(Cn1cnc(S(=O)(=O)N2CCCC2)c1)Nc1cccc(F)c1,91% (inactive)
20,Cc1cc(C)c(S(=O)(=O)Nc2nnc(C(F)(F)F)s2)c(C)c1,36% (active)
21,Cc1ccc(Sc2c(C)nn(C(C)(C)C)c2OC(=O)C(C)(C)C)cc1,-10% (active)
22,COc1ccc(OCC(=O)Nc2cccc(-c3nc4ccccc4s3)c2C)cc1,106% (inactive)
23,CCOC(=O)N1CCC(NC(=O)c2cnn(-c3cccc(C)c3)c2-n2cccc2)CC1,85% (inactive)

row,SMILES,survival
1,Cc1cc(NC(=O)CSc2nc(-c3ccccc3C)nc3c2c(=O)n(C)c(=O)n3C)no1,67% (inactive)
2,Cc1cc(NS(=O)(=O)c2ccc(NC(=O)COc3cc(C)c(Br)cc3C(C)C)cc2)no1,13% (active)
3,Cc1nc(C)c(-c2ccc(SCC(=O)Nc3ccc(Cl)c(Cl)c3)nn2)s1,46% (active)
4,COc1ccc(S(=O)(=O)Nc2cc(-c3cn4cccc(C)c4n3)ccc2C)cc1C,53% (active)
5,Cc1c(Cl)cccc1-n1ncc(C(=O)Nc2ccc(Br)cc2F)c1C1CCNCC1,87% (inactive)
6,O=C(NCCC1=CCCCC1)c1ccc2c(c1)ncn2-c1cccc(Cl)c1,98% (inactive)
7,Cc1ccc(CNC(=O)c2ccc(CSCc3cccc(C)c3)o2)cc1,93% (inactive)
8,COc1ccc(NC(=O)c2c(C)oc3ccc(O)c(CN4CCCCCC4)c23)cc1Cl,94% (inactive)
9,Cc1ccc(NC(=O)c2ccc(Cl)cc2Cl)c(C(=O)c2ccccc2)c1,-1% (active)
10,COc1cccc(NC(=O)Cn2c(=O)n(CC(=O)NCc3ccc(C)cc3)c(=O)c3sccc32)c1,77% (inactive)
11,CC1(C)CC(=O)C=C(NCC(O)c2ccccc2)C1 (configuration not stated),102% (inactive)
12,N#Cc1nc(COc2ccccc2Cl)oc1NCCc1ccccc1,48% (inactive)
13,CCOC(=O)Cc1c(C)nc2cc(C)nn2c1C,98% (inactive)
14,COc1ccc(C(=O)NCC(c2ccco2)S(=O)(=O)c2ccc(F)cc2)cc1 (configuration not stated),68% (inactive)
15,CN(Cc1ccccc1)S(=O)(=O)c1ccc(F)c(C(=O)Nc2cccc(Cl)c2Cl)c1,134% (inactive)
16,CCc1cccc(CC)c1NC(=O)Cn1nnc2sc3c(c2c1=O)CCCC3,142% (inactive)
17,Cc1ccc(NC(=O)c2c(C)oc3ccc(O)c(CN4CCCC4)c23)c(C)c1,67% (inactive)
18,Cc1ccc(Cl)cc1-n1c(=O)cc(N2CCN(c3ccc(F)cc3)CC2)[nH]c1=O,70% (inactive)
19,COc1ccc(C2=CC(c3cccc(C)c3)n3nnnc3N2)cc1 (configuration not stated),84% (inactive)
20,CCOc1cc(C2NC(=O)c3c(sc4c3CCN(C)C4)N2)ccc1OC(=O)c1ccc(F)cc1 (configuration not stated),56% (inactive)
21,CC(C)c1ccc(NS(=O)(=O)c2cc(Br)cc3c2N(C(=O)C2CC2)CC3)cc1,56% (inactive)
22,CCn1c(=O)n(CC)c2cc(N3CCCCC3)c(NC(=O)Nc3cc(C)cc(C)c3)cc21,100% (inactive)
23,Cc1cccc(C(C)C)c1NC(=O)c1ccc2c(c1)CCN2S(C)(=O)=O,74% (inactive)

row,SMILES,survival
1,CC(C)(C)C1CCc2c(sc(NC(=O)c3noc4c3CCCC4)c2C#N)C1 (configuration not stated),53% (inactive)
2,Cc1ccc(NC(=O)C(=O)NCc2ccco2)cc1,58% (inactive)
3,Cc1cccc(NC(=O)c2c(C)cc(C)nc2SCC(=O)c2ccccc2)c1,40% (active)
4,Cc1ccc2cc3cc(C(=O)N4CCN(c5ccccc5)CC4)oc3nc2c1,61% (inactive)
5,COc1ccc(OC)c(C(=O)CC2(O)C(=O)N(Cc3ccccc3C)c3ccccc32)c1 (configuration not stated),165% (inactive)
6,CCc1ccccc1NC(=O)c1ccc(F)c(S(=O)(=O)N2CCN(c3cccc(Cl)c3)CC2)c1,88% (inactive)
7,CCOc1ccccc1NC(=O)c1cn(C2CCCC2)c(=O)c2c1c1ccccc1n2C,122% (inactive)
8,O=C(Nc1ccc(-c2nc3cc(Cl)ccc3o2)cc1)c1cc2ccccc2o1,52% (inactive)
9,Cc1ccc(NC(=O)CCS(=O)(=O)c2cccc3nonc23)cc1Cl,71% (inactive)
10,CCOC(=O)c1cnc2cc(C(F)(F)F)ccc2c1N1CCN(c2cccc(Cl)c2)CC1,84% (inactive)
11,CCCN1C(C(=O)c2ccccc2)=C(OC(=O)c2ccc(C)cc2)c2ccccc2S1(=O)=O,52% (inactive)
12,COc1ccc(-c2coc3c2c(C)cc2oc(=O)c(CC(=O)O)c(C)c23)cc1,42% (active)
13,COC(=O)c1cnn2c(C)c(Cc3c(C)cc(C)cc3C)c(C)nc12,83% (inactive)
14,Cc1ccc(C(c2cccc(Br)c2)c2c(C)[nH]c3ccccc23)s1 (configuration not stated),65% (inactive)
15,C#CCn1c(=NC(=O)c2ccc3c(c2)OCCO3)sc2cc(OC)c(OC)cc21,102% (inactive)
16,O=C(NCc1cccc(Br)c1)c1cccn1-c1nnc(N2CCCCC2)s1,78% (inactive)
17,CCOc1ccccc1NC(=O)C(CC)n1c(C(=O)OC)cc2occc21 (configuration not stated),-4% (active)
18,CCN(CC)CCNC(=O)c1c(C)oc2ncn(C)c(=O)c12,91% (inactive)
19,CCN(c1ccccc1)S(=O)(=O)c1ccc(NC(=O)c2nc(SC(C)C)ncc2Cl)cc1,44% (active)
20,Cc1cccc(NC(=O)c2oc3ccccc3c2NC(=O)c2cc(=O)c3ccc(C)cc3o2)c1,28% (active)
21,O=C(NCCCc1nc2ccccc2n1Cc1ccc(Cl)cc1Cl)c1ccco1,58% (inactive)
22,Cc1cccc(CNC(=O)Cn2ccc3cc(S(=O)(=O)N4CCC(C)CC4)ccc32)c1,76% (inactive)
23,CC1(C)CC2(CC(C)(C)NC(=O)N2)NC(=O)N1,89% (inactive)
